Holding throughout (assay): DAPPL (digital affinity profiling via proximity ligation, sequencing); 10 mM Tris-HCl pH 7.5, 50 mM NaCl, 1 mM DTT, 4% glycerol, room temperature, 30 min; GST-TFs on glutathione beads, 16-mer random dsDNA library, 0.1% formaldehyde crosslink after washing; high values mean tight binding
The target in one experiment is T1, FEV (Homo sapiens, UniProt Q99581 1-238).
T1 sequence: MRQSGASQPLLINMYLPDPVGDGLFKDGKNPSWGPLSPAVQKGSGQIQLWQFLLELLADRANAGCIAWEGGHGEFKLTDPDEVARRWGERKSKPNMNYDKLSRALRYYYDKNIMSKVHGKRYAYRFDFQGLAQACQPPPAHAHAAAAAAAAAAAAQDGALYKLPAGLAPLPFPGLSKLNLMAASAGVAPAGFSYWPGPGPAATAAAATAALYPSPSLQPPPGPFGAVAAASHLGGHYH
Conditions: protein: recombinant; tags: N-terminal GST; dsDNA, one strand shown. A digest of the protocol: (§1)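 Binding signal is given per hexamer as its read frequency for a factor divided by its frequency in the tag-only sample. GST-fused human transcription factors were expressed in yeast, captured on glutathione beads, barcoded with DNA and pooled with that sample, then incubated with 200 nmole of a 16-mer random double-stranded DNA library in Tris/NaCl/DTT/glycerol buffer for 30 min at room temperature. The pools were then washed, crosslinked, proximity-ligated, amplified by PCR and sequenced on an Illumina NextSeq500.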

A further experiment has as its target ETV5 (Homo sapiens, UniProt P41161 1-510). Conditions: protein: recombinant; tags: N-terminal GST; dsDNA, one strand shown. A digest of the protocol:
as §1

Another experiment concerns the target HSF1 (Homo sapiens, UniProt Q00613 1-529). To be noted: protein: recombinant; tags: N-terminal GST; chain copies: 3; dsDNA, one strand shown. A digest of the protocol: as §1
A further experiment deals with T2, SPIC (Homo sapiens, UniProt Q8N5J4 1-248).
T2 sequence: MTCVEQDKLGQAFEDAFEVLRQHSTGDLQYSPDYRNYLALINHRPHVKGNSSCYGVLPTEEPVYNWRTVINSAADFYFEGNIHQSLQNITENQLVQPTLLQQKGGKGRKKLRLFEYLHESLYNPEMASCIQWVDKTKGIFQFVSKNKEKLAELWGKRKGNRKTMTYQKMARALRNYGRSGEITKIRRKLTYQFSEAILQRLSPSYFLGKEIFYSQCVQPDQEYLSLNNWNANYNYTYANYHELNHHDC
Conditions: protein: recombinant; tags: N-terminal GST; dsDNA, one strand shown. In outline: as §1

In the next experiment the target is ELF4 (Homo sapiens, UniProt Q99607 1-663). To be noted: protein: recombinant; tags: N-terminal GST; dsDNA, one strand shown. A digest of the protocol:
as §1

For the next experiment, the target named is T3, ELK4 (Homo sapiens, UniProt P28324-2 1-405).
T3 sequence: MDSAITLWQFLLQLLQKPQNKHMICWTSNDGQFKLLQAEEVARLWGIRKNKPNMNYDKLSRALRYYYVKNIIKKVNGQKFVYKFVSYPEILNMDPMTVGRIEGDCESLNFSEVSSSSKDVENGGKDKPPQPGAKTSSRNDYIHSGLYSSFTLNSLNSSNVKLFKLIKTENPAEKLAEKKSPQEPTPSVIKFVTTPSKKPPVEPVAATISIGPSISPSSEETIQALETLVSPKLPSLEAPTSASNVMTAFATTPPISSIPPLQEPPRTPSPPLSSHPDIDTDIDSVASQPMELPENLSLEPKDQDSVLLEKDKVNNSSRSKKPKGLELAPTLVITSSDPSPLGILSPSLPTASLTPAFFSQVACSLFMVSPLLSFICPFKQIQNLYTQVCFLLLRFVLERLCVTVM
To be noted: protein: recombinant; tags: N-terminal GST; dsDNA, one strand shown. A digest of the protocol:
as §1

Another experiment has as its target T4, ETV2 (Homo sapiens, UniProt O00321 1-342).
T4 sequence: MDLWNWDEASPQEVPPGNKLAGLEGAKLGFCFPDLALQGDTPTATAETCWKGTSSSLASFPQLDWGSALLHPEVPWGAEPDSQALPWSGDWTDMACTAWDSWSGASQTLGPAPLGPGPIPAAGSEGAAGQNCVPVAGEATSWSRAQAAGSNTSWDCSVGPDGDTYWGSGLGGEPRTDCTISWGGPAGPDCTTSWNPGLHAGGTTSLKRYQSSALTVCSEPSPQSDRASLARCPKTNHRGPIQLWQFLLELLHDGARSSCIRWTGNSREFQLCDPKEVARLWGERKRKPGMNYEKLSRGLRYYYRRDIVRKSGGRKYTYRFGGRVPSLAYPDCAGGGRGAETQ
Conditions: protein: recombinant; tags: N-terminal GST; dsDNA, one strand shown. A digest of the protocol:
as §1

The next experiment has as its target T5, ELF3 (Homo sapiens, UniProt P78545 1-371).
T5 sequence: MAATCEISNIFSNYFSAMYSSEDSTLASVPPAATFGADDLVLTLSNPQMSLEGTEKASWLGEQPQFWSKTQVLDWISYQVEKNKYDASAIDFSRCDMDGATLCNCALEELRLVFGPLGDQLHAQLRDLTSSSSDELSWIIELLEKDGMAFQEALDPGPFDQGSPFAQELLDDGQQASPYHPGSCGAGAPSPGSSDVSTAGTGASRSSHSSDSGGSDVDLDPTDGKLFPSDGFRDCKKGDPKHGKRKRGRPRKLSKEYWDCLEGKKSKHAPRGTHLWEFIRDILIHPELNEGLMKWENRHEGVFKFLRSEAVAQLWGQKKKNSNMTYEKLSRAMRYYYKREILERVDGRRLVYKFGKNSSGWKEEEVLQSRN
To be noted: protein: recombinant; tags: N-terminal GST; dsDNA, one strand shown. A digest of the protocol:
as §1

For another experiment, the target named is CRX (Homo sapiens, UniProt O43186 1-299). To be noted: protein: recombinant; tags: N-terminal GST; dsDNA, one strand shown. A digest of the protocol: as §1
The target of a further experiment is ETV1 (Homo sapiens, UniProt P50549 1-477). Conditions: protein: recombinant; tags: N-terminal GST; dsDNA, one strand shown. A digest of the protocol: as §1
A further experiment deals with T6, ERF (Homo sapiens, UniProt P50548 1-548).
T6 sequence: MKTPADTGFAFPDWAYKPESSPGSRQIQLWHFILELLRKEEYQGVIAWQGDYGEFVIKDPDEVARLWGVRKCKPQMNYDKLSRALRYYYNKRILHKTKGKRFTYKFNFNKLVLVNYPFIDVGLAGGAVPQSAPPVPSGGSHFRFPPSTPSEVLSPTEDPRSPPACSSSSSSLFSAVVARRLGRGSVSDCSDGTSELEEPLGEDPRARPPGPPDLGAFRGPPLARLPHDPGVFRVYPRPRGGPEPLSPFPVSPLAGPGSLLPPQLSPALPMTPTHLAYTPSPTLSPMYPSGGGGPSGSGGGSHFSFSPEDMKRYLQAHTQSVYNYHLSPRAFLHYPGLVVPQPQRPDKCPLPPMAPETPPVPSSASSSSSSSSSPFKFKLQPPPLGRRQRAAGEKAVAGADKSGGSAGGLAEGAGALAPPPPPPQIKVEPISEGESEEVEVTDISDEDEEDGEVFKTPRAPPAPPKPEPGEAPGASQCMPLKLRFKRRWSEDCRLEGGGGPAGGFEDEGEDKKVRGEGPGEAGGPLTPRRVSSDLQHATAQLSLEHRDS
Conditions: protein: recombinant; tags: N-terminal GST; dsDNA, one strand shown. In outline: as §1

Another experiment addresses T7, ETV3L (Homo sapiens, UniProt Q6ZN32 1-361).
T7 sequence: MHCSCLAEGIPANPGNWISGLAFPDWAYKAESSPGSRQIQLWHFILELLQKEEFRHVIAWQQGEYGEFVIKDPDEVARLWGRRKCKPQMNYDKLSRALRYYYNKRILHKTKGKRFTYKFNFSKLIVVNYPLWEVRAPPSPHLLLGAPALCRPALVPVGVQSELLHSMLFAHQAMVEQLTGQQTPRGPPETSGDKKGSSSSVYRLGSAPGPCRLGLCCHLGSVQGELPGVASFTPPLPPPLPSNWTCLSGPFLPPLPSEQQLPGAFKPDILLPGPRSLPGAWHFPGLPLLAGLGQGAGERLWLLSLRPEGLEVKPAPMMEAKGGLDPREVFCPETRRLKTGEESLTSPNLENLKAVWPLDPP
Conditions: protein: recombinant; tags: N-terminal GST; dsDNA, one strand shown. In outline:
as §1

Another experiment concerns the target T8, ETS2 (Homo sapiens, UniProt P15036 1-469).
T8 sequence: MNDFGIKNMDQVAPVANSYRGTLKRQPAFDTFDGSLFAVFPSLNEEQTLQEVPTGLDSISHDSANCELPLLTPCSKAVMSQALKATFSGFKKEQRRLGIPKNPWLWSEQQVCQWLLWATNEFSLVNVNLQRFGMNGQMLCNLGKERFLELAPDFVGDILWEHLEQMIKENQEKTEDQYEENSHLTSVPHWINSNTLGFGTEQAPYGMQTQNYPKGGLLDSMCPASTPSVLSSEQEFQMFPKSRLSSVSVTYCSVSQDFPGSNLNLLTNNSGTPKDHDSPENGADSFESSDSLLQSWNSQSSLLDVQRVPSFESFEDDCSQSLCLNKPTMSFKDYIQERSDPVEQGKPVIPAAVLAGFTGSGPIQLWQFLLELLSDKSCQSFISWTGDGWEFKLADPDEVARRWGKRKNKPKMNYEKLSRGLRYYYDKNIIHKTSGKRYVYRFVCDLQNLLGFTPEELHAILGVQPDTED
Conditions: protein: recombinant; tags: N-terminal GST; dsDNA, one strand shown. In outline:
as §1

Another experiment addresses T9, SPDEF (Homo sapiens, UniProt O95238 1-335).
T9 sequence: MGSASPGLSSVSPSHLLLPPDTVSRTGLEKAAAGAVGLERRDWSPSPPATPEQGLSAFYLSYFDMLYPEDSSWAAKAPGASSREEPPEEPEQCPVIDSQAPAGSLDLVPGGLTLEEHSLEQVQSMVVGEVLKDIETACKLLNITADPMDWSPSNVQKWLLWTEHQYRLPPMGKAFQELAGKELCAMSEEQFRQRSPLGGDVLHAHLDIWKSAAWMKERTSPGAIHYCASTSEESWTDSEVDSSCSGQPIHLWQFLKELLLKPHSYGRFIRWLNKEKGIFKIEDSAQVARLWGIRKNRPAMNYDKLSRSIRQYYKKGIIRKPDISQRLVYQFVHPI
To be noted: protein: recombinant; tags: N-terminal GST; dsDNA, one strand shown. In outline:
as §1

In another experiment the target is T10, ETV7 (Homo sapiens, UniProt Q9Y603 1-341).
T10 sequence: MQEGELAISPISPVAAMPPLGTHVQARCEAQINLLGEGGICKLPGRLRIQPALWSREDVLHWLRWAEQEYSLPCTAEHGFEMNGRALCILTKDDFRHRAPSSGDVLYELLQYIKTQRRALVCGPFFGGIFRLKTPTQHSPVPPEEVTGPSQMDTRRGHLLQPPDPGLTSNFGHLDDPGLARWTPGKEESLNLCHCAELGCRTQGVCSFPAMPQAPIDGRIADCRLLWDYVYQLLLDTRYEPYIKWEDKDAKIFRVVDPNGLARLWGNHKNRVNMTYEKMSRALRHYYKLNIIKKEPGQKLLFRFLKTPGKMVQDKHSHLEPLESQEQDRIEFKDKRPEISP
To be noted: protein: recombinant; tags: N-terminal GST; dsDNA, one strand shown. A digest of the protocol: as §1

The target of the next experiment is T11, ELF5 (Homo sapiens, UniProt Q9UKW6-2 1-255).
T11 sequence: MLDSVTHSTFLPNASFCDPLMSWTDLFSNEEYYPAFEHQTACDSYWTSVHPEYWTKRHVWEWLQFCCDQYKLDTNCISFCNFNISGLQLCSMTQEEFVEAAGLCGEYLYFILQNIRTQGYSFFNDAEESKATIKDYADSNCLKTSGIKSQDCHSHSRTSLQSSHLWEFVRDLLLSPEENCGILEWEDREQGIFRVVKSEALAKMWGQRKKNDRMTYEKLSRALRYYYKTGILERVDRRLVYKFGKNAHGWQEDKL
Conditions: protein: recombinant; tags: N-terminal GST; dsDNA, one strand shown. A digest of the protocol: as §1

A further experiment deals with T12, ETV3 (Homo sapiens, UniProt P41162-2 1-143).
T12 sequence: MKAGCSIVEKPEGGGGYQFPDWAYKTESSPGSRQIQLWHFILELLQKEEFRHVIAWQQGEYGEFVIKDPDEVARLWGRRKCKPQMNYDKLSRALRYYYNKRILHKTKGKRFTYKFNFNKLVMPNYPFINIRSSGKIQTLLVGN
Conditions: protein: recombinant; tags: N-terminal GST; dsDNA, one strand shown. In outline:
as §1

A further experiment concerns the target ETV6 (Homo sapiens, UniProt P41212 1-452). Conditions: protein: recombinant; tags: N-terminal GST; dsDNA, one strand shown. A digest of the protocol:
as §1

Sequence of ETV5 (P41161 whole entry): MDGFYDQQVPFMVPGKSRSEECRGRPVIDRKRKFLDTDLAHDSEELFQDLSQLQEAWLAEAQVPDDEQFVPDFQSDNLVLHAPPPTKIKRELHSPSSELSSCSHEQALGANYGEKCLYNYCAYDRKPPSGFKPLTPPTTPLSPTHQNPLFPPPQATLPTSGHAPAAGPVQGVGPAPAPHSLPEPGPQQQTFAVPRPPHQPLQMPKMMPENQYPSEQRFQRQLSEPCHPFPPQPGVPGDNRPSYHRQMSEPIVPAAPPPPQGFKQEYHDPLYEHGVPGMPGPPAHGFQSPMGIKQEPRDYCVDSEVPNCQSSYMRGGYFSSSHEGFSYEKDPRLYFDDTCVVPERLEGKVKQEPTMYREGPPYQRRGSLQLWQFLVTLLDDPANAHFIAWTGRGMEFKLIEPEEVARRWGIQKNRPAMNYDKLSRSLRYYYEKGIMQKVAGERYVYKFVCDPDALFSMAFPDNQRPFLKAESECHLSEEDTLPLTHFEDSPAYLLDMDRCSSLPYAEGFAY
Sequence of ETV1 (P50549 whole entry): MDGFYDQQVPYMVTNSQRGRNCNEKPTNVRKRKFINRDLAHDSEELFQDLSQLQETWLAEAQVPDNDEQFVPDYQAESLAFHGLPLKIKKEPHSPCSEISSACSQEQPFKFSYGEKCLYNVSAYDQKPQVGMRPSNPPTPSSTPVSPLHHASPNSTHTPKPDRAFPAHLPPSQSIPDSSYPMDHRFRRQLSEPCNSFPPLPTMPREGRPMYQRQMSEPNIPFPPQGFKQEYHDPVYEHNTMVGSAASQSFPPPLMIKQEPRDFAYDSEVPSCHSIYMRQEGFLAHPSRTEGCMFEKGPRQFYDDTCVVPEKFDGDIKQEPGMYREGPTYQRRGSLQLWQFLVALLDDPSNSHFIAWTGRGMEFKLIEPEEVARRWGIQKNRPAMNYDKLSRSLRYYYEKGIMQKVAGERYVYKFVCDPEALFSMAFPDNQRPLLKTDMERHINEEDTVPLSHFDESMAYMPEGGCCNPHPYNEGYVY
Sequence of ELF4 (Q99607 whole entry): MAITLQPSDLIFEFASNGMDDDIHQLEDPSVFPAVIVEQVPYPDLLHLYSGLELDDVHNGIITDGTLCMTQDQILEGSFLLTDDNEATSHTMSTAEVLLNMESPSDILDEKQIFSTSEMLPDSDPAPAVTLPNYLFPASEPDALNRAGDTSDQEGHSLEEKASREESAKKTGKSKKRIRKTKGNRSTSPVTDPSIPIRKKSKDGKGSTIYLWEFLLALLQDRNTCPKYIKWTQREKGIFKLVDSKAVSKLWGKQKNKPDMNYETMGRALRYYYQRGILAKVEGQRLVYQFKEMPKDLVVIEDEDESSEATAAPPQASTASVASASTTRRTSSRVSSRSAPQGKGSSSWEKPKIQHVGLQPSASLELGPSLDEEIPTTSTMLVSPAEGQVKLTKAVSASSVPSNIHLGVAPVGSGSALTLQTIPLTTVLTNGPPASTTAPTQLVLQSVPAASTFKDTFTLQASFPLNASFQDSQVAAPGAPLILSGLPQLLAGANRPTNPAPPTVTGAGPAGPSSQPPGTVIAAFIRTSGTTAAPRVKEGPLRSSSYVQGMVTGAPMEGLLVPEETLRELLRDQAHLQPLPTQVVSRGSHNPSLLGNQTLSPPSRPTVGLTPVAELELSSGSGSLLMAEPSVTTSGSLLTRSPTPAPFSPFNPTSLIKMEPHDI
Sequence of CRX (O43186 whole entry): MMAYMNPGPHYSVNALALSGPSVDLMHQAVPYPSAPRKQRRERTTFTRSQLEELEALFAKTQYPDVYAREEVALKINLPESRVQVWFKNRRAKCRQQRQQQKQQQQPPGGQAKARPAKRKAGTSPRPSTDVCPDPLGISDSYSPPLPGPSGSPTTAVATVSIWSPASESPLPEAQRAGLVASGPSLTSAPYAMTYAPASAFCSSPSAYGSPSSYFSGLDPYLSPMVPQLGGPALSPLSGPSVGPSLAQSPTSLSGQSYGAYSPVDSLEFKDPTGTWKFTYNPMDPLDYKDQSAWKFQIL
Sequence of ETV6 (P41212 whole entry): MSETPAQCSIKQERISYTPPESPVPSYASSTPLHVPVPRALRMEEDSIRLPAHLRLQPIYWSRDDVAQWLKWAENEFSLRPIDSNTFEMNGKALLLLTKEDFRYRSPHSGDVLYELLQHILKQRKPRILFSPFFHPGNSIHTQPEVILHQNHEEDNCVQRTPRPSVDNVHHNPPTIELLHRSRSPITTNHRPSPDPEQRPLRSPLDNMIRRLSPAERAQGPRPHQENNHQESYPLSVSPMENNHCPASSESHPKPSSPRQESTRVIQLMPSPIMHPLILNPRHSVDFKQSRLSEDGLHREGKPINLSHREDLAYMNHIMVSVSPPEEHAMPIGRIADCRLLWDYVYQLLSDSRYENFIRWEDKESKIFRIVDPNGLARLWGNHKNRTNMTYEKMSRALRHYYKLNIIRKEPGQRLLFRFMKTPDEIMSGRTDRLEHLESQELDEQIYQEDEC
Sequence of HSF1 (Q00613 whole entry): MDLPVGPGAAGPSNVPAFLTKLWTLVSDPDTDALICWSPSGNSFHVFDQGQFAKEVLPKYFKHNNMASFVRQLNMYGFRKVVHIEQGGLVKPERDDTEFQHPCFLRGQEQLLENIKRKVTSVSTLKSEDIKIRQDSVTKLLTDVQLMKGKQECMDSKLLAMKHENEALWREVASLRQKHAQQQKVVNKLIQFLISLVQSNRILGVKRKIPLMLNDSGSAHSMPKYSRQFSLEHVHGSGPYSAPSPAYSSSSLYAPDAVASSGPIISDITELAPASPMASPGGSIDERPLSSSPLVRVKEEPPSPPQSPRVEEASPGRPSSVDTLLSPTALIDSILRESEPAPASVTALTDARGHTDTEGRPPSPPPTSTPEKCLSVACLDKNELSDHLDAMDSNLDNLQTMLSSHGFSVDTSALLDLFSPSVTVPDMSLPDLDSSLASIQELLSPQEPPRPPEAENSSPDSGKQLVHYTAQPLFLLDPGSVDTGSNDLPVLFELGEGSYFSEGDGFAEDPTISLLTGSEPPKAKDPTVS

As for TCGTCT, the binding signal is 1.3 fold enrichment (6-mer frequency, TF over GST control) with FEV; 1.33 fold enrichment (6-mer frequency, TF over GST control) with ETV5; 1.46 fold enrichment (6-mer frequency, TF over GST control) in the experiment with HSF1; 1.27 fold enrichment (6-mer frequency, TF over GST control) in the experiment with SPIC; 1.35 fold enrichment (6-mer frequency, TF over GST control) with ELF4; 1.32 fold enrichment (6-mer frequency, TF over GST control) with ELK4. The binding signal in the experiment with ETV2 was 1.36 fold enrichment (6-mer frequency, TF over GST control); with ELF3 it was 1.52 fold enrichment (6-mer frequency, TF over GST control); with CRX, 1.37 fold enrichment (6-mer frequency, TF over GST control); with ETV1, 1.41 fold enrichment (6-mer frequency, TF over GST control); with ERF, 1.4 fold enrichment (6-mer frequency, TF over GST control); in the experiment with ETV3L, 1.43 fold enrichment (6-mer frequency, TF over GST control). The binding signal in the experiment with ETS2 was 1.46 fold enrichment (6-mer frequency, TF over GST control); in the experiment with SPDEF, 1.37 fold enrichment (6-mer frequency, TF over GST control); with ETV7, 1.21 fold enrichment (6-mer frequency, TF over GST control); with ELF5, 1.32 fold enrichment (6-mer frequency, TF over GST control); with ETV3, 1.23 fold enrichment (6-mer frequency, TF over GST control); with ETV6, 1.34 fold enrichment (6-mer frequency, TF over GST control).

Source of the values: PMC7862700, “An all-to-all approach to the identification of sequence-specific readers for epigenetic DNA modifications on cytosine”.
